Test results: the supplement of paper PMC3342239
Where a name gives a salt, the structure may show the parent alone.

test system: Saccharomyces cerevisiae; assay: fraction of cells in G1 phase (DNA content, flow cytometry); higher = more cells with unreplicated DNA (G1 delay); conditions: temperature: 30 C; YPD; JTY2953 pdr5 snq2 (sensitized); drug added to: cultures diluted from stationary phase; 6-7 h
Method in brief: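 Yeast (S. cerevisiae) in YPD at 30°C was treated with library drugs, and cells were then fixed in ethanol, stained with SYTOX Green and counted by flow cytometry over 10,000 events. Sensitized JTY2953 diluted 1∶200 from an overnight culture got a final 20 µg/ml and was fixed 6–7 h later; other runs dosed dividing JTY2953 (fixed at 6 h) or BY4741 (fixed at 4.33 h). G1 fraction means the Dean-Jett-Fox G1 peak area relative to the G1 and G2/M areas together.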

Compound	fraction of cells in G1 phase
COc1cc([C@@H]2c3cc4c(cc3[C@@H](O[C@@H]3O[C@@H]5CO[C@@H](C)O[C@H]5[C@H](O)[C@H]3O)[C@H]3COC(=O)[C@H]23)OCO4)cc(OC)c1O [Etoposide] (33.9806 µM)	0.496
CCS(=O)(=O)CCn1c([N+](=O)[O-])cnc1C [Tinidazole] (80.8818 µM)	0.443
CC(=O)S[C@@H]1CC2=CC(=O)CC[C@]2(C)[C@H]2CC[C@@]3(C)[C@@H](CC[C@@]34CCC(=O)O4)[C@H]12 [Spironolactone] (48.0095 µM)	0.531
CN1C(C(=O)Nc2ccccn2)=C(O)c2sccc2S1(=O)=O [Tenoxicam] (59.2806 µM)	0.469
O=C(O)/C=C/c1ccc(Cn2ccnc2)cc1 [Ozagrel] (87.6221 µM)	0.471
CC(=O)O[C@]1(C(C)=O)CC[C@H]2[C@@H]3C=C(C)C4=CC(=O)CC[C@]4(C)[C@H]3CC[C@@]21C [Megestrol acetate] (52.0129 µM)	0.575
Cc1ccc(C(=O)c2ccc(CC(=O)O)n2C)cc1 [Tolmetin Na] (77.7328 µM)	0.482
CS(=O)(=O)c1ccc(C2=C(c3ccccc3)C(=O)OC2)cc1 [Rofecoxib] (63.6208 µM)	0.536
C#C[C@]1(O)CC[C@H]2[C@@H]3CCC4=CC(=O)CC[C@@H]4[C@H]3CC[C@@]21CC [Levonorgestrel] (64.009 µM)	0.509
COc1ccc2[nH]cc(CCNC(C)=O)c2c1 [Melatonin] (86.1012 µM)	0.529
NC(=O)OCC(COC(N)=O)c1ccccc1 [Felbamate] (83.9631 µM)	0.505
Cn1ccnc1S [Methimazole] (175.178 µM)	0.473
CCCc1nc2c(C)cc(-c3nc4ccccc4n3C)cc2n1Cc1ccc(-c2ccccc2C(=O)O)cc1 [Telmisartan] (38.8627 µM)	0.543
CC(=O)O[C@H]1C(=O)[C@@]2(C)[C@H]([C@H](OC(=O)c3ccccc3)[C@]3(O)C[C@H](OC(=O)[C@H](O)[C@@H](NC(=O)c4ccccc4)c4ccccc4)C(C)=C1C3(C)C)[C@]1(OC(C)=O)CO[C@@H]1C[C@@H]2O [Taxol] (23.4212 µM)	0.481
c1ccc([C@H]2CN3CCSC3=N2)cc1 [Levamisole HCl] (97.8973 µM)	0.488
CCCCCOC(=O)Nc1nc(=O)n([C@@H]2O[C@H](C)[C@@H](O)[C@H]2O)cc1F [Capecitabine] (55.6483 µM)	0.442
Cc1cccc(Nc2ccccc2C(=O)O)c1C [Mefenamic acid] (82.887 µM)	0.464
Cc1cc2c(OCC(CNC(C)(C)C)OC(=O)c3ccccc3)cccc2[nH]1 (centres undefined) [Bopindolol malonate] (52.5636 µM)	0.517
COc1cc(C(=O)NS(=O)(=O)c2ccccc2C)ccc1Cc1cn(C)c2ccc(NC(=O)OC3CCCC3)cc12 [Zafirlukast] (34.741 µM)	0.509
CC(COc1ccccc1)N(CCCl)Cc1ccccc1 (centres undefined) [Phenoxybenzamine HCl] (58.7717 µM)	0.514

Compound	fraction of cells in G1 phase
CCOC(=O)OC(C)OC1=C(C(=O)Nc2ccccn2)N(C)S(=O)(=O)c2ccccc21 (centres undefined) [Ampiroxicam] (44.6957 µM)	0.5
O=C(CCCN1CCC(O)(c2cccc(C(F)(F)F)c2)CC1)c1ccc(F)cc1 [Trifluperidol 2HCl] (48.8487 µM)	0.563
CC(C)[C@H](N)C(=O)OCCOCn1cnc2c(=O)nc(N)[nH]c21 [Valaciclovir] (61.6633 µM)	0.465
COc1ncnc(NS(=O)(=O)c2ccc(N)cc2)c1OC [Sulfadoxine] (64.4467 µM)	0.474
CCC1=C(C)CN(C(=O)NCCc2ccc(S(=O)(=O)NC(=O)N[C@H]3CC[C@H](C)CC3)cc2)C1=O [Glimepiride] (40.7642 µM)	0.481
CCC1=C[C@@H]2CN(C1)Cc1c([nH]c3ccccc13)[C@@](C(=O)OC)(c1cc3c(cc1OC)N(C)[C@H]1[C@@](O)(C(=O)OC)[C@H](OC(C)=O)[C@]4(CC)C=CCN5CC[C@]31[C@@H]54)C2 [Vinorelbine] (25.6755 µM)	0.481
Nc1c2c(nc3ccccc13)CCCC2 [Tacrine HCl] (100.873 µM)	0.541
CN1C(C(=O)Nc2ccccn2)=C(O)c2ccccc2S1(=O)=O [Piroxicam] (60.3587 µM)	0.505
COc1ccc(CC2c3cc(OC)c(OC)cc3CC[N+]2(C)CCC(=O)OCCCCCOC(=O)CC[N+]2(C)CCc3cc(OC)c(OC)cc3C2Cc2ccc(OC)c(OC)c2)cc1OC (centres undefined) [Atracurium besylate] (21.5246 µM)	0.474
CC(C[N+](C)(C)C)OC(N)=O (stereo not drawn) [Carbamyl-beta-methylcholine Cl] (124.05 µM)	0.5
CN(Cc1cc(Br)cc(Br)c1N)C1CCCCC1 [Bromhexine HCl] (53.1721 µM)	0.466
C[C@@H](O)[C@@H]1NC(=O)[C@H](CCCCN)NC(=O)[C@@H](Cc2c[nH]c3ccccc23)NC(=O)[C@H](Cc2ccccc2)NC(=O)[C@@H](NC(=O)[C@H](N)Cc2ccccc2)CSSC[C@@H](C(=O)N[C@H](CO)[C@@H](C)O)NC1=O [Octreotide] (19.6221 µM)	0.478
Nc1c(Br)cc(Br)cc1CN[C@H]1CC[C@H](O)CC1 [Ambroxol] (52.8948 µM)	0.529
CN(C)CCCOc1nn(Cc2ccccc2)c2ccccc12 [Benzydamine] (64.6382 µM)	0.48
Nc1ccc(C(=O)O)c(O)c1 [4-aminosalicylic acid] (130.601 µM)	0.481
C[N+](C)(C)CCOC(=O)CCC(=O)OCC[N+](C)(C)C [Succinylcholine] (68.8691 µM)	0.467
CCN(CC)CCNC(=O)c1ccc(N)cc1 [Procainamide] (73.5835 µM)	0.494
CCC(NC(C)C)C(O)c1ccc(O)c2[nH]c(=O)ccc12 (centres undefined) [Procaterol hcl] (68.8787 µM)	0.526
C[C@H]1COc2c(C3(N)CC3)c(F)cc3c(=O)c(C(=O)O)cn1c23 [Pazufloxacin] (62.8324 µM)	0.474
